Results from PubChem BioAssay (EPA / NIEHS).
Calls of active or inactive are those of the source. How the source made its calls: active means hit-call score of the fitted dose curve at least 0.9, where 1 is the maximum; inactive means score below 0.9.

target: Transcription factor Sp1 (Homo sapiens) (UniProt P08047); assay: ATG_Sp1_CIS: Attagene CIS-FACTORIAL HepG2 Assay for human Specificity Protein 1 (Sp1) (AID 2282961); conditions: HepG2 Sp1 cis-reporter transcription, actives raise or lower the signal
Procedure: ATG_CIS is a cell-based, multiplexed-readout assay that uses HepG2, a human liver cell line, with measurements taken at 24 hours after chemical dosing in a 24-well plate.ATG_Sp1_CIS is one of 52 assay component(s) measured or calculated from the ATG_CIS assay. It is designed to make measurements of mRNA induction, a form of inducible reporter, as detected with fluorescence intensity signals by Reverse transcription polymerase chain reaction (RT-PCR) and Capillary electrophoresis technology.Data from the assay component ATG_Sp1_CIS was analyzed into 1 assay endpoint. This assay endpoint, ATG_Sp1_CIS, was analyzed with bidirectional fitting relative to DMSO as the negative control and baseline of activity. Using a type of inducible reporter, measures of mRNA for gain or loss-of-signal activity can be used to understand the reporter gene at the transcription factor-level as they relate to the gene SP1. Furthermore, this assay endpoint can be referred to as a primary readout, because this assay has produced multiple assay endpoints where this one serves a reporter gene function. To generalize the intended target to other relatable targets, this assay endpoint is annotated to the dna binding intended target family, where the subfamily is zinc finger.
Human liver HepG2 cells are transiently transfected with multiple reporter transcription units (MRTUs) in 6-well plates using FuGene 6 reagent (Roche; 3 ml FuGene/1 mg DNA). The MRTU constructs are regulated by a cis-regulating element (promoter). […] A major difference between the CIS and TRANS system is that in CIS activities of endogenous TFs are measured, whereas the TRANS assay evaluates changes in activities of exogenous, chimeric NR-Gal4 proteins. […] At the end of 24 hour incubation, total RNA was isolated using TriZol reagent (Invitrogen). The isolated RNA is then reverse-transcribed using oligo(dT) primer and Mo-MLV reverse transcriptase (Invitrogen) with DNAse I (Ambion) treatment for 30 min. The one-tenth of the produced cDNA was amplified by PCR using Taq DNA polymerase (Invitrogen) and two reporter sequence-specific primers. The PCR products were fluorescently labeled by primer extension with 6-arboxyfluorescein (6-FAM) 5'-labeled reporter sequence-specific primer (2 min at 95 C, 20 s at 68 C and 10 min at 72 C) and these products were digested with 5U of HpaI (New England Biolabs) for 2h at 37 C. The fragments were purified using Qiaquick PCR columns (Qiagen), analyzed on an ABI 3130xL genetic analyzer (Applied Biosystems) with peak positions identified by using a set of X-rhodamine (ROX)-labeled MapMarker1000 molecular weight standards (BioVentures). The raw capillary electrophoresis data was processed using Attagraph software (Attagene).

Transcription factor Sp1 (Homo sapiens), sequence (P08047 whole entry, looked up): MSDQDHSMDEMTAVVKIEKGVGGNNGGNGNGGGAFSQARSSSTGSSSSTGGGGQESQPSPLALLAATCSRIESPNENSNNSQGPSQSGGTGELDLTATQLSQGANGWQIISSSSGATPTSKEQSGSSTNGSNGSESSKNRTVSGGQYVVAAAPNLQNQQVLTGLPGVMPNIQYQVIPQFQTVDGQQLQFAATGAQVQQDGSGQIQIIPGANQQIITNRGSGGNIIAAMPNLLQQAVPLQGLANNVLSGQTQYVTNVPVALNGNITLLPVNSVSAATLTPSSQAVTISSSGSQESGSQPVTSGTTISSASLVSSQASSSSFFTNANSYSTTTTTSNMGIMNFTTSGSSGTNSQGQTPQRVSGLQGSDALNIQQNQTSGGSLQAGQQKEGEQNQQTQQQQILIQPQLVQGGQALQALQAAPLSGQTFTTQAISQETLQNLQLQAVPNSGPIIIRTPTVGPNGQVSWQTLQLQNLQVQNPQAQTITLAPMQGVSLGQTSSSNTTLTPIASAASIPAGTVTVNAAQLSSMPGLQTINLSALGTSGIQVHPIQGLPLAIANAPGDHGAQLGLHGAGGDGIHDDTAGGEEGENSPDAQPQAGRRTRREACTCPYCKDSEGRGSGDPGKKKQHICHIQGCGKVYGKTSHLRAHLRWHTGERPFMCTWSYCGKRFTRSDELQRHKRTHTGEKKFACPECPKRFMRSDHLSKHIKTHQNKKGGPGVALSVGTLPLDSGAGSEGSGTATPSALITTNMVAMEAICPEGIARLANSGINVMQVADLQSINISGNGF

Row | SMILES | outcome | AC50
1 | COCCc1ccc(OCC(O)CNC(C)C)cc1 (stereo not given) | inactive | 
2 | C=C(C#N)C(=O)OCC | inactive | 
3 | CCCCCCCCSCCO | inactive | 
4 | Cc1ccc(C)o1 | inactive | 
5 | CN(C)c1ccncc1 | inactive | 
6 | CCOC(=O)CCc1ccccc1 | inactive | 
7 | CCCC(C)=O | inactive | 
8 | CC1C2CC(CC2C2CCCC(O)C2)C1(C)C (stereo not given) | inactive | 
9 | CCCCOCC | inactive | 
10 | CCCCCC(C)=O | inactive | 
11 | CC1(C)CCC[C@]2(C)[C@H]3CCO[C@]3(C)CC[C@@H]12 | inactive | 
12 | COc1ccc(N=Nc2cc(C)c(N=Nc3ccc(S(=O)(=O)O)cc3)cc2OC)cc1 |  | 175 µM (active)
13 | CCOc1ccc(N=Nc2ccc(C=Cc3ccc(N=Nc4ccc(OCC)cc4)cc3S(=O)(=O)O)c(S(=O)(=O)O)c2)cc1 | inactive | 
14 | CC1(C)C2=CCCC(C)(C)[C@]23CC[C@H]1C3 | inactive | 
15 | CC1(C)O[C@@H]2[C@@H](CO[C@@]3(COS(N)(=O)=O)OC(C)(C)O[C@@H]23)O1 | inactive | 
16 | CCCCCC(=O)CC | inactive | 
17 | C[C@H](CCC(=O)NCC(=O)O)[C@H]1CC[C@H]2[C@@H]3[C@H](O)C[C@@H]4C[C@H](O)CC[C@]4(C)[C@H]3C[C@H](O)[C@]12C | inactive | 
18 | Cc1cc(=O)oc2cc(N(C)C)ccc12 | inactive | 
19 | COC(C)(C)CCO | inactive | 
20 | CCCC[P+](CCCC)(CCCC)CCCC | inactive | 

Row | SMILES | outcome | AC50
21 | OCCCCC(O)CO (stereo not given) | inactive | 
22 | COc1ccc(CCN2CCC(Nc3nc4ccccc4n3Cc3ccc(F)cc3)CC2)cc1 | inactive | 
23 | CCc1cc(C(C)(C)C)c(O)c(C(C)(C)C)c1 |  | 33.4 µM (active)
24 | CCC(=O)OCCOc1ccccc1 | inactive | 
25 | CCCC1O[C@@H]2C[C@H]3[C@@H]4CCC5=CC(=O)C=C[C@]5(C)[C@H]4[C@@H](O)C[C@]3(C)[C@]2(C(=O)CO)O1 (stereo not given in full) | inactive | 
26 | CS(=O)(=O)c1ccc(Cl)cc1 | inactive | 
27 | CC(=O)Nc1ccc(C(=O)CCl)cc1 |  | 8.32 µM (active)
28 | CCN(CC)C(=O)N(CC)CC | inactive | 
29 | CSc1c(Cl)c(Cl)c(Cl)c(Cl)c1Cl |  | 72.8 µM (active)
30 | [O-]n1ccccc1=S.[O-]n1ccccc1=S.[Zn+2] | inactive | 
31 | O=C(Nc1ccc2c(c1)Cc1ccccc1-2)C(F)(F)F | inactive | 
32 | COc1ccc(CCC(C)=O)cc1 | inactive | 
33 | CCCC(=O)c1ccccc1 | inactive | 
34 | N[C@@H](Cc1cc(I)c(Oc2cc(I)c(O)c(I)c2)c(I)c1)C(=O)O | inactive | 
35 | CCOC(=O)C(C#N)=C(c1ccccc1)c1ccccc1 | inactive | 
36 | CCCCCc1ccco1 | inactive | 
37 | CC(C)OCCO | inactive | 
38 | OCc1ccc(Cl)cc1Cl | inactive | 
39 | CCC1(C)NC(=O)NC1=O (stereo not given) | inactive | 
40 | COc1ccc(OC)c(N=Nc2c(O)ccc3ccccc23)c1 | inactive | 
